# Data as given in PubChem BioAssay (Tox21).
# “And” between values parts separate entries of the source, which are not always exact repeats. Equal values may be shown once. Results filed as inconclusive are left out. Where a call stands in place of a potency, no number is given. Where a structure was tested more than once in an assay, its records may differ in their call. The source made the active and inactive calls. Calls come from the whole dose curve; as a rule, active = well fitted curve in the direction sought with a large enough effect in the repeat runs; inconclusive = weak or mixed curves; inactive = no such curve, though single readings can be large; an effect the other way counts as inactive or inconclusive.
# Molecular target: Cytochrome P450 1A2 (Homo sapiens) (UniProt P05177)
# Experiment: Cytochrome P450 Family 1 Subfamily A Member 2 (CYP1A2) small molecule antagonists: luciferase reporter qHTS assay (AID 1671199); note: potency is the fitted concentration of half-maximal effect
# Conditions: P450-Glo CYP1A2 enzyme, luciferin luminescence, 1 h; series mostly up to 115 µM; activity change, negative = inhibition: at the top concentration
# Outline: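 P450-Glo CYP1A2, 1536-well qHTS: enzyme/proluciferin substrate + cpd (DMSO), 10 min RT; NADPH regen, 1 h RT; detection reagent, 20 min; luminescence, RLU.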
# Note: nearly all actives have a fitted effect of over 50% in size.
# Cytochrome P450 1A2 (Homo sapiens), sequence (P05177 whole entry, looked up): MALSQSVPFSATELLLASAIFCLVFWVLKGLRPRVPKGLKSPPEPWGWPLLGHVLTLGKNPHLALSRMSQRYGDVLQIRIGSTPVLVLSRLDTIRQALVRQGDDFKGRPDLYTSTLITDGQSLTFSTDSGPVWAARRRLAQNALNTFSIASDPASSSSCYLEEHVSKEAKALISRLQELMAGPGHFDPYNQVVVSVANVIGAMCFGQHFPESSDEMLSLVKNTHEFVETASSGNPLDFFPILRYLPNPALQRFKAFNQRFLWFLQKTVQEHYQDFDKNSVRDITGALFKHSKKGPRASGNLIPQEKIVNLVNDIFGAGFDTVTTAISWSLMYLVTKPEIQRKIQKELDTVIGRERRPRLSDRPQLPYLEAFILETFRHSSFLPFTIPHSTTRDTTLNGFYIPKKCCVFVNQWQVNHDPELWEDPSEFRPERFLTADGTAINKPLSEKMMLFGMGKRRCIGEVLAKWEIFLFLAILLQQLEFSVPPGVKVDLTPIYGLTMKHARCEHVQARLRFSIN
Structure (SMILES),"activity change, negative = inhibition",Potency
O=C(O)CCCCCCCCCCC(=O)O,-18.3% (inactive),
C[C@H]1C[C@H]2[C@@H]3CCC4=CC(=O)C=C[C@]4(C)[C@@]3(F)[C@@H](O)C[C@]2(C)[C@@]1(O)C(=O)CO,,22.4 µM (active) and inactive
O=C1CCC(N2C(=O)c3ccccc3C2=O)C(=O)N1 (stereo not drawn),,inactive
COc1ccc(NC(C)=O)cc1N,,17.8 µM (active) and 25.2 µM (active)
CCCSc1ccc2nc(NC(=O)OC)[nH]c2c1,,5.64 µM (active) and 5.75 µM (active)
COc1ccc(Cl)cc1C(=O)NCCc1ccc(S(=O)(=O)NC(=O)NC2CCCCC2)cc1,,inactive
CN(C)CCOCCN(C)C,-20.6% (inactive),
CCc1ccc(CCOc2ccc(CC3SC(=O)NC3=O)cc2)nc1 (stereo not drawn),2.3% [at 53 µM] (inactive),
c1c[nH]cn1,-16.7% (inactive),
ON=C1CCCCC1,,32 µM (active) and inactive
COc1cc(Cc2cnc(N)nc2N)cc(OC)c1OC,,35.5 µM (active) and inactive
CCCCC(CC)CO (stereo not drawn),,inactive
CC(O)COCC(C)O (stereo not drawn),,inactive
CCCCCCCCCCCCS,,inactive
Cc1ccc(S(N)(=O)=O)cc1,-24.4% (inactive),
CCCCCCCCC/C=C/CC1CC(=O)OC1=O (stereo not drawn),,inactive

# Molecular target: Voltage-gated inwardly rectifying potassium channel KCNH2 (Homo sapiens) (UniProt Q12809)
# Experiment: Human Ether-a-go-go-Related Gene (hERG) channel small molecule antagonists: fluorescence cell-based qHTS assay (AID 1671200);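 note: hERG-expressing U2OS cells given a thallium stimulus after FluxOR II dye loading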
# Conditions: hERG-U2OS cells, FluxOR thallium flux fluorescence; series mostly up to 76.8 µM; activity change, negative = inhibition: at the top concentration
# Outline: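 In this thallium-flux screen, overnight-cultured U2OS cells bearing the channel are dye-loaded in darkness for an hour, rested 10 min at room temperature, and then monitored kinetically at 480/540 nm for two minutes post-stimulus.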
# Voltage-gated inwardly rectifying potassium channel KCNH2 (Homo sapiens), sequence (Q12809 whole entry, looked up): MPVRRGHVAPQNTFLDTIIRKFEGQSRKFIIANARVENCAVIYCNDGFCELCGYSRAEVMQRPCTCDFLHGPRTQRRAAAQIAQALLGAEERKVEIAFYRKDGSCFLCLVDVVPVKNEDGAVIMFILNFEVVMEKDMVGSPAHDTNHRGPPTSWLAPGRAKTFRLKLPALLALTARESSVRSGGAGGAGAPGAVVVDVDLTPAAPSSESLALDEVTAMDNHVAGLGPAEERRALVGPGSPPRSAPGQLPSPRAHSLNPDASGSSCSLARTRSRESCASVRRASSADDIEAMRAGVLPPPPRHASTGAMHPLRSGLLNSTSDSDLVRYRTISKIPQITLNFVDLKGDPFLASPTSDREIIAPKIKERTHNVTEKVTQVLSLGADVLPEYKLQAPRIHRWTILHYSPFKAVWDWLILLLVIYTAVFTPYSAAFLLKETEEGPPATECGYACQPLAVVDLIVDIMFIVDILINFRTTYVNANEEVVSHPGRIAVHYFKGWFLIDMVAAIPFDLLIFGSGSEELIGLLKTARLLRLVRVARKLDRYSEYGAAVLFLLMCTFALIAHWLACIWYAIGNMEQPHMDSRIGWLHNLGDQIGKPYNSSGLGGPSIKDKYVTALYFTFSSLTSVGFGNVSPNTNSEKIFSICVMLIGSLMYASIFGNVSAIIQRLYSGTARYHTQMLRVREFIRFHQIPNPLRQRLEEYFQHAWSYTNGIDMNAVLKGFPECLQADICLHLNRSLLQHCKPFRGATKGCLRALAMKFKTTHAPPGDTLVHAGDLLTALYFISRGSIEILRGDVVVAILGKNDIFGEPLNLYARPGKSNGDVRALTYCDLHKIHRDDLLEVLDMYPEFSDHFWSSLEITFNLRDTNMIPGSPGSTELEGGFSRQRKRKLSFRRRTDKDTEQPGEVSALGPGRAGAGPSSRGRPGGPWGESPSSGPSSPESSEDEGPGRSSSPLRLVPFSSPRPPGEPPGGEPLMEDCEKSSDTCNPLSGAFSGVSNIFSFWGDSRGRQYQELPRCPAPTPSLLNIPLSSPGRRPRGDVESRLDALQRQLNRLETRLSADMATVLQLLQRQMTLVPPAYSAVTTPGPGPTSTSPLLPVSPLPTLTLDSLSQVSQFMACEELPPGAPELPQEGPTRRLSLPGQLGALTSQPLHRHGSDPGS
row,Structure (SMILES),outcome
1,CC1=CC(=O)NS(=O)(=O)O1,inactive
2,N[C@@H](Cc1cc(I)c(Oc2cc(I)c(O)c(I)c2)c(I)c1)C(=O)O,inactive
3,O=C(O)CCCCCCCCCCC(=O)O,inactive
4,O=S1(=O)CC=CC1,inactive
5,Oc1cccc2ccccc12,inactive
6,C[C@H]1C[C@H]2[C@@H]3CCC4=CC(=O)C=C[C@]4(C)[C@@]3(F)[C@@H](O)C[C@]2(C)[C@@]1(O)C(=O)CO,inactive
7,CC1=C(C)S(=O)(=O)CCS1(=O)=O,inactive
8,O=C1CCC(N2C(=O)c3ccccc3C2=O)C(=O)N1 (stereo not drawn),inactive
9,COc1ccc(NC(C)=O)cc1N,inactive
10,CCCSc1ccc2nc(NC(=O)OC)[nH]c2c1,inactive
11,O=C(O)c1ccc2c(c1)C(=O)OC2=O,inactive
12,Cc1cc(C)c(C)cc1C,inactive
13,O=[N+]([O-])c1ccc(/C=C/c2ccc([N+](=O)[O-])cc2S(=O)(=O)O)c(S(=O)(=O)O)c1,inactive
14,CN(C)CCC(c1ccccc1)c1ccccn1 (stereo not drawn),inactive
15,CN(C)CCOCCN(C)C,inactive
16,CCc1ccc(CCOc2ccc(CC3SC(=O)NC3=O)cc2)nc1 (stereo not drawn),inactive
17,c1c[nH]cn1,inactive
18,CCCCCC/C(C=O)=C\c1ccccc1,inactive

row,Structure (SMILES),outcome
1,Nc1ccccc1[N+](=O)[O-],inactive
2,Cc1occc(=O)c1O,inactive
3,Cc1cccc(O)c1,inactive
4,CCCCN(CCCC)CCCC,inactive
5,O=C(OCCOCCOC(=O)c1ccccc1)c1ccccc1,inactive
6,Fc1ccc(Br)cc1,inactive
7,ON=C1CCCCC1,inactive
8,COc1cc(Cc2cnc(N)nc2N)cc(OC)c1OC,inactive
9,CCCCC(CC)CO (stereo not drawn),inactive
10,C[C@H]1C[C@@H]2[C@H]([C@@H](O)C[C@@]3(C)[C@H]2CC[C@]3(O)C(=O)CO)[C@@]2(C)C=CC(=O)C=C12,inactive
11,O=C(O)CC(C(=O)O)C(CC(=O)O)C(=O)O (stereo not drawn),inactive
12,CC(O)COCC(C)O (stereo not drawn),inactive
13,NNc1nncc2ccccc12,inactive
14,CCCCCCCCCCCCS,inactive
15,COCCCOc1ccnc(CS(=O)c2nc3ccccc3[nH]2)c1C (stereo not drawn),inactive
16,Cc1ccc(S(N)(=O)=O)cc1,inactive
17,CCCCCCCCC/C=C/CC1CC(=O)OC1=O (stereo not drawn),inactive
18,OCc1cccnc1,inactive

# Molecular target: Cytochrome P450 3A4 (Homo sapiens) (UniProt P08684)
# Experiment: Cytochrome P450 Family 3 Subfamily A Member 4 (CYP3A4) small molecule antagonists: luciferase reporter qHTS assay (AID 1671201); note: potency is the fitted concentration of half-maximal effect
# Conditions: P450-Glo CYP3A4 enzyme, luciferin luminescence, 1 h; series mostly up to 115 µM; activity change, negative = inhibition: at the top concentration
# Outline: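 CYP3A4 activity was followed with a P450-Glo proluciferin substrate. Test compounds in DMSO were preincubated 10 min; NADPH regeneration then ran 1 h, and light output was read 20 min after detection reagent.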
# Cytochrome P450 3A4 (Homo sapiens), sequence (P08684 whole entry, looked up): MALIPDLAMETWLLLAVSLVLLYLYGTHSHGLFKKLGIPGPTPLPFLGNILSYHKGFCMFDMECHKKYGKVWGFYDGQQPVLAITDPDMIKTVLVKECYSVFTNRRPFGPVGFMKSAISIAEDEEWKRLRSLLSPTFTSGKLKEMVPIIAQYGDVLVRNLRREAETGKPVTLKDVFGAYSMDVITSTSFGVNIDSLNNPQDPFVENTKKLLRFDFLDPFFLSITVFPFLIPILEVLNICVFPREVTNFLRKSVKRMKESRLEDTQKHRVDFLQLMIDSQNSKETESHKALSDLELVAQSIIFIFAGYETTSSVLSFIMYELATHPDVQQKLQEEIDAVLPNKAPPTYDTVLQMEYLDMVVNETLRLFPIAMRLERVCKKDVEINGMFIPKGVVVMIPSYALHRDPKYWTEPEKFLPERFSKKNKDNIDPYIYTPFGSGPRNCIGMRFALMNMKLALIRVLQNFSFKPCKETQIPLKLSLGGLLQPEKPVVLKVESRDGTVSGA
Structure (SMILES),Potency,"activity change, negative = inhibition"
N[C@@H](Cc1cc(I)c(Oc2cc(I)c(O)c(I)c2)c(I)c1)C(=O)O,inactive,
O=C(O)CCCCCCCCCCC(=O)O,inactive,
O=S1(=O)CC=CC1,inactive,
CC1=C(C)S(=O)(=O)CCS1(=O)=O,inactive,
O=C1CCC(N2C(=O)c3ccccc3C2=O)C(=O)N1 (stereo not drawn),inactive,
COc1ccc(NC(C)=O)cc1N,inactive,
O=C(O)c1ccc2c(c1)C(=O)OC2=O,inactive,
Cc1cc(C)c(C)cc1C,inactive,
O=[N+]([O-])c1ccc(/C=C/c2ccc([N+](=O)[O-])cc2S(=O)(=O)O)c(S(=O)(=O)O)c1,inactive,
CN(C)CCC(c1ccccc1)c1ccccn1 (stereo not drawn),inactive,
CN(C)CCOCCN(C)C,inactive,
CCCCCC/C(C=O)=C\c1ccccc1,inactive,
Nc1ccccc1[N+](=O)[O-],inactive,
Cc1occc(=O)c1O,inactive,
Cc1cccc(O)c1,inactive,
CCCCN(CCCC)CCCC,inactive,
O=C(OCCOCCOC(=O)c1ccccc1)c1ccccc1,inactive,
Fc1ccc(Br)cc1,inactive,
ON=C1CCCCC1,inactive,
CCCCC(CC)CO (stereo not drawn),,2.18% (inactive)
CCCCOC(=O)COc1ccc(Cl)cc1Cl,inactive,
O=C(O)CC(C(=O)O)C(CC(=O)O)C(=O)O (stereo not drawn),inactive,
CC(O)COCC(C)O (stereo not drawn),inactive,
CCCCCCCCCCCCS,inactive,
Cc1ccc(S(N)(=O)=O)cc1,28.1 µM (active) and inactive,
CCCCCCCCC/C=C/CC1CC(=O)OC1=O (stereo not drawn),inactive,
